PubChem BioAssay (EPA / NIEHS)
Values joined by “and” are separate entries in the source; they are usually repeats but may differ in a detail not shown here. Identical values can stand only once. More than one record can exist for a structure, and the calls need not agree. Active and inactive are the calls of the source. How the source made its calls: active means hit-call score of the fitted dose curve at least 0.9, where 1 is the maximum; inactive means score below 0.9.

Tests used:
[1] = target: Transcription factor E2F1 (Homo sapiens) (UniProt Q01094); assay: ATG_E2F_CIS: Attagene CIS-FACTORIAL HepG2 Assay for human E2F Transcription Factor 1 (AID 2282935); conditions: HepG2 Attagene cis-reporter, E2F reporter RNA transcripts; actives raise or lower the signal
How it was run: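 HepG2 cells transiently transfected with multiplexed cis-element reporter units, dosed for 24 h. Reporter mRNA measured by RT-PCR, 6-FAM primer-extension labeling, HpaI digestion and capillary electrophoresis; bidirectional fit versus DMSO baseline.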

[2] = ATG_E_Box_CIS: Attagene CIS-FACTORIAL HepG2 Assay for human Enhancer Box (E-box) (AID 2282936); conditions: HepG2 E-box cis-reporter transcription, actives raise or lower the signal
How it was run: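 HepG2 cells transiently transfected with multiplexed cis-element reporter units sensing endogenous transcription factor activity; 24 h compound exposure. Reporter mRNA measured by RT-PCR, 6-FAM primer extension, HpaI digestion and capillary electrophoresis; bidirectional fit versus DMSO.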

[3] = ATG_M_61_CIS: Attagene CIS-FACTORIAL HepG2 Assay for M61 Transcription Factor (Internal Marker) (AID 2282937); conditions: HepG2 Attagene CIS-FACTORIAL M61 internal marker reporter; actives raise or lower the signal
How it was run: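 HepG2 cells transiently transfected with cis-element-driven multiple reporter transcription units, dosed for 24 h. Reporter mRNA measured by RT-PCR, 6-FAM primer-extension labelling, HpaI digestion and capillary electrophoresis; bidirectional fit versus DMSO baseline.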

[4] = ATG_EGR_CIS: Attagene CIS-FACTORIAL HepG2 Assay for human Early Growth Response 1 (EGR1) (AID 2282938); conditions: HepG2 Attagene CIS-FACTORIAL EGR reporter mRNA; actives raise or lower the signal
How it was run: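 HepG2 cells transiently transfected with cis-promoter-driven multiplexed reporter transcription units; reporter mRNA measured 24 h after compound dosing by RT-PCR, 6-FAM primer extension, HpaI digestion and capillary electrophoresis. Bidirectional fit versus DMSO baseline.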

[5] = ATG_M_19_CIS: Attagene CIS-FACTORIAL HepG2 Assay for M19 Transcription Factor (Internal Marker) (AID 2282939); conditions: HepG2 Attagene CIS-FACTORIAL M19 internal marker reporter; actives raise or lower the signal
How it was run: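 Internal marker readout, fitted in both directions against DMSO, from HepG2 cells carrying transfected cis-element reporter constructs; RT-PCR and capillary electrophoresis of reporter mRNA after 24 h exposure.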

[6] = ATG_ERE_CIS: Attagene CIS-FACTORIAL HepG2 Assay for Estrogen Response Element (ERE) (AID 2282940); conditions: HepG2 ERE cis-reporter, Attagene RNA transcript; actives raise or lower the signal
How it was run: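 After 24 h compound treatment, RNA from transfected HepG2 cells was reverse-transcribed, reporter cDNA PCR-amplified, FAM-labelled, HpaI-cut and resolved by capillary electrophoresis. ERE-driven cis reporter transcripts reflect endogenous factors; gain or loss scored against DMSO.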

[7] = ATG_Ets_CIS: Attagene CIS-FACTORIAL HepG2 Assay for human Erythroblast Transformation Specific (ETS) (AID 2282941); conditions: HepG2 ETS cis-reporter transcription, actives raise or lower the signal
How it was run: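 HepG2 cells transfected with multiple cis-regulated reporter units measuring endogenous ETS-driven transcription, 24 h after dosing. Reporter mRNA quantified by RT-PCR with capillary electrophoresis; bidirectional fit relative to DMSO.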

[8] = target: Hepatocyte nuclear factor 3-beta (Homo sapiens) (UniProt Q9Y261); assay: ATG_FoxA2_CIS: Attagene CIS-FACTORIAL HepG2 Assay for human Forkhead box A2 (FOXA2) (AID 2282942); conditions: HepG2 cis-reporter transcription factor activity, 24 h; actives raise or lower the signal
How it was run: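 HepG2 cells transiently transfected with multiple cis-regulated reporter transcription units, dosed for 24 h. Reporter mRNA measured by RT-PCR, 6-FAM labelling, HpaI digestion and capillary electrophoresis; bidirectional fitting against DMSO baseline.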

[9] = ATG_FoxO_CIS: Attagene CIS-FACTORIAL HepG2 Assay for human Forkhead box O (FoxO) (AID 2282943); conditions: HepG2 Attagene cis-reporter, FoxO element, mRNA; actives raise or lower the signal
How it was run: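 HepG2 cells transiently transfected with cis-promoter-driven multiple reporter transcription units; 24 h after chemical dosing, reporter mRNA quantified by RT-PCR, fluorescent primer extension, HpaI digestion and capillary electrophoresis. Bidirectional fitting versus DMSO baseline.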

[10] = ATG_GATA_CIS: Attagene CIS-FACTORIAL HepG2 Assay for human GATA Binding Protein (AID 2282944); conditions: HepG2 GATA cis-element reporter, Attagene multiplex mRNA; actives raise or lower the signal
How it was run: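 Reporter transcripts from a GATA cis-regulated unit, among multiplexed reporters in transfected HepG2 cells, were measured by RT-PCR with capillary electrophoresis after 24 h dosing. Induction or loss scored relative to DMSO.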

[11] = ATG_GLI_CIS: Attagene CIS-FACTORIAL HepG2 Assay for human Zinc Finger Protein GLI1 (AID 2282945); conditions: HepG2, Attagene cis-factorial reporter mRNA, GLI element; actives raise or lower the signal
How it was run: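 HepG2 cells transiently transfected with cis-promoter multiplexed reporter units report endogenous transcription factor activity. After 24 h chemical exposure, reporter mRNA was quantified by RT-PCR, 6-FAM labelling, HpaI digestion and capillary electrophoresis, with bidirectional fitting against DMSO.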

[12] = target: Bile acid receptor (Homo sapiens) (UniProt Q96RI1); assay: ATG_IR1_CIS: Attagene CIS-FACTORIAL HepG2 Assay for human Nuclear Receptor Subfamily 1 Group H Member 4 (NR1H4), IR1 submotif (AID 2282946); conditions: IR1 reporter transcription, actives raise or lower the signal
How it was run: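 Transient MRTU transfection, HepG2; 24 h dosing; RNA → RT-PCR → 6-FAM primer extension → HpaI digest → capillary electrophoresis fluorescence. Gain/loss of signal fitted relative to DMSO.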

[13] = ATG_GRE_CIS: Attagene CIS-FACTORIAL HepG2 Assay for human Glucocorticoid Response Elements (GRE) (AID 2282947); conditions: HepG2 GRE cis-reporter, Attagene multiplex mRNA; actives raise or lower the signal
How it was run: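 HepG2 cells transiently transfected with multiple cis-promoter reporter units measure endogenous TF activity; 24 h compound exposure. Reporter mRNA quantified by RT-PCR, FAM labelling, HpaI digestion and capillary electrophoresis; bidirectional fit vs DMSO baseline.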

[14] = ATG_ISRE_CIS: Attagene CIS-FACTORIAL HepG2 Assay for human Interferon Regulatory Factor 1 (IRF1) binding to an Interferon-Stimulated Response Element (ISRE) (AID 2282948); conditions: HepG2 ISRE cis-reporter (Attagene), mRNA transcription readout; actives raise or lower the signal
How it was run: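 Transiently transfected HepG2 cells carrying cis-element reporter units, dosed 24 hours. Reporter mRNA quantified by RT-PCR, fluorescent primer extension, HpaI digestion and capillary electrophoresis. Bidirectional fitting relative to DMSO.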

[15] = ATG_M_32_CIS: Attagene CIS-FACTORIAL HepG2 Assay for M32 Transcription Factor (Internal Marker) (AID 2282949); conditions: HepG2 Attagene cis-factorial M32 reporter, mRNA; actives raise or lower the signal;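 further: background control marker of the multiplexed CIS panel rather than a real target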
How it was run: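 Internal background marker read-out: RT-PCR/capillary electrophoresis fluorescence of reporter transcripts from transiently transfected HepG2 cells after 24 h chemical exposure. Activity fitted bidirectionally relative to DMSO negative control.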

[16] = ATG_M_06_CIS: Attagene CIS-FACTORIAL HepG2 Assay for M06 Transcription Factor (Internal Marker) (AID 2282950); conditions: HepG2 Attagene CIS-FACTORIAL M06 internal marker reporter; actives raise or lower the signal
How it was run: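 Serves as a background control readout. Transfected HepG2 exposed to compounds for 24 h, then reporter transcripts quantified by fluorescent RT-PCR and capillary electrophoresis. Both directions fitted against DMSO baseline.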

[17] = target: Hepatocyte nuclear factor 6 (Homo sapiens) (UniProt Q9UBC0); assay: ATG_HNF6_CIS: Attagene CIS-FACTORIAL HepG2 Assay for human Hepatocyte Nuclear Factor 6 (HNF6) (AID 2282952); conditions: HepG2 Attagene cis-factorial HNF6 reporter transcription; actives raise or lower the signal
How it was run: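 Cells are HepG2 carrying transiently transfected cis-promoter reporter units. Treatment lasts 24 h, after which reporter transcripts are reverse-transcribed, amplified, FAM-labelled and sized by capillary electrophoresis. DMSO serves as baseline.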

[18] = target: Heat shock factor protein 1 (Homo sapiens) (UniProt Q00613); assay: ATG_HSE_CIS: Attagene CIS-FACTORIAL HepG2 Assay for human Heat Shock Transcription Factor 1 (HSE) (AID 2282953); conditions: HepG2 HSE cis-reporter, Attagene RNA transcription; actives raise or lower the signal
How it was run: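 Endogenous transcription factor activity in transiently transfected HepG2, read as reporter mRNA by RT-PCR with fluorescent capillary electrophoresis after 24 h. Gain or loss of signal fitted versus DMSO baseline.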

[19] = ATG_MRE_CIS: Attagene CIS-FACTORIAL HepG2 Assay for human Metal Responsive Element (MRE) (AID 2282954); conditions: HepG2 MRE cis-reporter transcription, Attagene multiplex; actives raise or lower the signal
How it was run: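 HepG2 cells transiently transfected with multiple cis-element reporter units measure endogenous MTF1-driven transcription. After 24 h compound exposure, reporter mRNA is quantified by RT-PCR with 6-FAM labelling, HpaI digestion and capillary electrophoresis; bidirectional fits versus DMSO.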

[20] = target: Hypoxia-inducible factor 1-alpha (Homo sapiens) (UniProt Q16665); assay: ATG_HIF1a_CIS: Attagene CIS-FACTORIAL HepG2 Assay for human Hypoxia Inducible Factor 1 (HIF1A) (AID 2282951); conditions: HepG2 Attagene cis-factorial HIF1a reporter transcription; actives raise or lower the signal
How it was run: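 HepG2 cells transiently transfected with multiplexed cis-promoter reporter units; reporter mRNA read 24 h after dosing by RT-PCR, 6-FAM primer-extension labelling, HpaI digestion and capillary electrophoresis. Bidirectional fit versus DMSO baseline.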

Measured: AC50

Sequence of Hepatocyte nuclear factor 3-beta (Homo sapiens) (Q9Y261 whole entry, looked up): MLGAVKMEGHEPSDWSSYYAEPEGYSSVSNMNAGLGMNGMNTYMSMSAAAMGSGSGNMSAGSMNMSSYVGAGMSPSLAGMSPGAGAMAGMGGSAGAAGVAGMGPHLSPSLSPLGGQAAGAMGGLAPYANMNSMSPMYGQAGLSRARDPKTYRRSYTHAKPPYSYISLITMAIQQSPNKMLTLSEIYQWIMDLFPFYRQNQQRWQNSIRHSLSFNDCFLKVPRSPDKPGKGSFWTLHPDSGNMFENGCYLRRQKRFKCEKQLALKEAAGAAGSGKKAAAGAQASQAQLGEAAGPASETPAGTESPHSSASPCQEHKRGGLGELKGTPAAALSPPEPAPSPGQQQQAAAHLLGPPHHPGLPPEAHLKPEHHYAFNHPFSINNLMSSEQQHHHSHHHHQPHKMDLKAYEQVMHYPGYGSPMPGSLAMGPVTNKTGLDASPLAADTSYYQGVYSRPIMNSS
Sequence of Transcription factor E2F1 (Homo sapiens) (Q01094 whole entry, looked up): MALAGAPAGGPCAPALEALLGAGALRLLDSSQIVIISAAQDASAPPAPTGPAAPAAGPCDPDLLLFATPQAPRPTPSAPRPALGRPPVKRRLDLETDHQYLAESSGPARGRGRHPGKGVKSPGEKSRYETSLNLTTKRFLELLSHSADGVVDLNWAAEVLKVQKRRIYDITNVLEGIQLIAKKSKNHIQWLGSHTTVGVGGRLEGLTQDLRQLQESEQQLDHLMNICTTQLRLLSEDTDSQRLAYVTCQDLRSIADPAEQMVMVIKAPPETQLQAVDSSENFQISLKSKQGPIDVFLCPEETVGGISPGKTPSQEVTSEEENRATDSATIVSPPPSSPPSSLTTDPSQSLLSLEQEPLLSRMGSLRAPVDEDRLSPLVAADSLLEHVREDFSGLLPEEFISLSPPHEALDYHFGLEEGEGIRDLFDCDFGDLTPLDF
Sequence of Hepatocyte nuclear factor 6 (Homo sapiens) (Q9UBC0 whole entry, looked up): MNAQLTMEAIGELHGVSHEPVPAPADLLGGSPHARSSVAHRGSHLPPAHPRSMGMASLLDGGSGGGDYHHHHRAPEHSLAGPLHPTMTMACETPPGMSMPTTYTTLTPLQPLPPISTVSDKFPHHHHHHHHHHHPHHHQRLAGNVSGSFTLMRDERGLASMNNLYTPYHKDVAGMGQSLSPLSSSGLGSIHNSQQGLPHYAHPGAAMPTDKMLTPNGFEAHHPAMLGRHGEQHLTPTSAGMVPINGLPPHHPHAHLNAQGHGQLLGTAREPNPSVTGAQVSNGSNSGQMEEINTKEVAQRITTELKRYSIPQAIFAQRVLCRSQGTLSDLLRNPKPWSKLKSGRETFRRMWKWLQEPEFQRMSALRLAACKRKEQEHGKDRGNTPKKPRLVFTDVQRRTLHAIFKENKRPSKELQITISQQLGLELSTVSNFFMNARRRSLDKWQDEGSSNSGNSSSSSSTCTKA
Sequence of Heat shock factor protein 1 (Homo sapiens) (Q00613 whole entry, looked up): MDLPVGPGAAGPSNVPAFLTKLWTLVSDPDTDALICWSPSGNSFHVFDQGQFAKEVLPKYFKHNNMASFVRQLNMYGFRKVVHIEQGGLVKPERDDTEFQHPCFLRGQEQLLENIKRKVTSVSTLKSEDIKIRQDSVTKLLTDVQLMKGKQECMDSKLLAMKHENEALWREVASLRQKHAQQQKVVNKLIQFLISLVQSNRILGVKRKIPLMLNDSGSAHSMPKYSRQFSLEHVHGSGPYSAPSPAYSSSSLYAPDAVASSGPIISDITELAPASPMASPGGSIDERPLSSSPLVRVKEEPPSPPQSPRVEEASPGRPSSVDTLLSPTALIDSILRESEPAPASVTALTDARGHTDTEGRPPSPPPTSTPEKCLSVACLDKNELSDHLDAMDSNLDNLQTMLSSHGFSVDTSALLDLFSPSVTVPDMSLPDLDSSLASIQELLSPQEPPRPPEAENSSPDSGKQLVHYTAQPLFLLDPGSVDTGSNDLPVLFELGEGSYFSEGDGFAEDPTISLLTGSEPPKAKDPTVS
Sequence of Hypoxia-inducible factor 1-alpha (Homo sapiens) (Q16665 whole entry, looked up): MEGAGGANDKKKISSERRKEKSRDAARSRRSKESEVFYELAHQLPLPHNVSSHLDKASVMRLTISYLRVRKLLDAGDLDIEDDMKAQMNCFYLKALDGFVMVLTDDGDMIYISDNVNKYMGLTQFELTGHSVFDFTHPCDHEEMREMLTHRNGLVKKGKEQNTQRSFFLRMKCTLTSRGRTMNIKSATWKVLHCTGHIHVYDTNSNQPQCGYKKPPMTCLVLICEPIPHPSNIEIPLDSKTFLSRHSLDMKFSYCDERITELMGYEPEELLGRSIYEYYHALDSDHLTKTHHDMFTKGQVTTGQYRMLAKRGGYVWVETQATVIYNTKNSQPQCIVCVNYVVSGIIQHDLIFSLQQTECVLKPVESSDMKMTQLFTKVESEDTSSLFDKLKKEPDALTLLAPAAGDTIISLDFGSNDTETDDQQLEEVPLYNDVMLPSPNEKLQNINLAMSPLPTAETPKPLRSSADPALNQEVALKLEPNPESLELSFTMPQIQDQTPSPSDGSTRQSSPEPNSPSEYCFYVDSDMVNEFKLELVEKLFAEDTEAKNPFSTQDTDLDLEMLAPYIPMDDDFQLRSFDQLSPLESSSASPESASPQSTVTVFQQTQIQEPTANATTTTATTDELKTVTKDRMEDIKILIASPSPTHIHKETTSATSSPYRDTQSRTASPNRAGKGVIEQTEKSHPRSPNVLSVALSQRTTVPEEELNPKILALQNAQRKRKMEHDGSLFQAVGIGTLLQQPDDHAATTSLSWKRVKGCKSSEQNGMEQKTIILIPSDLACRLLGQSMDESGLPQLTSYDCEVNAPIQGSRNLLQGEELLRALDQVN
Sequence of Bile acid receptor (Homo sapiens) (Q96RI1 whole entry, looked up): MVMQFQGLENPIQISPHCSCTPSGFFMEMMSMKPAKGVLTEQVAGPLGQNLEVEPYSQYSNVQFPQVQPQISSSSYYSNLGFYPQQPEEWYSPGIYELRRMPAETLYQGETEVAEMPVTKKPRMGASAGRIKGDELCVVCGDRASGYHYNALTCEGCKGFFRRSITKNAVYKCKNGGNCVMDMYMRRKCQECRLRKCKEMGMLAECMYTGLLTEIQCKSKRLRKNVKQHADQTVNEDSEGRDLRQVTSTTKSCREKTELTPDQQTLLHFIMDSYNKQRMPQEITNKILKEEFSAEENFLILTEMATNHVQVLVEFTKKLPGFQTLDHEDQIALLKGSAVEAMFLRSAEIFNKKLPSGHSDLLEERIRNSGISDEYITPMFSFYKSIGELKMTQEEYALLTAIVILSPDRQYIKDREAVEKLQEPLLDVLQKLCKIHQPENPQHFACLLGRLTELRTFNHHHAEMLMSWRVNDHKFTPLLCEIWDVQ

c1ccc2[nH]c(-c3cscn3)nc2c1
not listed: [19] | [20]
inactive: all other assays above

CC(=O)[C@H]1CC[C@H]2[C@@H]3CCC4=CC(=O)CC[C@]4(C)[C@H]3CC[C@]12C
active: [1] 68.4 µM | [4] 22.6 µM and 50.7 µM and 26.7 µM | [6] 1.27 µM [middle of 4 runs] | [9] 154 µM | [10] 152 µM | [14] 46.4 µM | [17] 182 µM | [18] 60 µM and 149 µM
inactive: [1] | [3] | [4] | [5] | [7] | [8] | [9] | [10] | [11] | [14] | [16] | [17] | [18]

OB(O)O
not listed: [15] | [20]
inactive: all other assays above

COC(=O)c1ccc(CNS(C)(=O)=O)cc1S(=O)(=O)NC(=O)Nc1nc(OC)cc(OC)n1
not listed: [19] | [20]
inactive: all other assays above

CSC(=O)c1cccc2nnsc12
not listed: [12]
inactive: all other assays above

CC1(C)C(C=C(Cl)Cl)C1C(=O)OCc1cccc(Oc2ccccc2)c1 (stereo not given)
active: [6] 21.3 µM
not listed: [12] | [19]
inactive: all other assays above

COC(=O)c1ccccc1C(=O)O
not listed: [12] | [19]
inactive: all other assays above
